# The supplement of paper PMC8728848
# The sample as a whole holds a higher share of the strongest signals than the screen did.
# B1: Clec18C (Homo sapiens) (protein)
# chain: MLHPETSPGRGHLLAVLLALLGTAWAEVWPPQLQEQAPMAGALNRKESFLLLSLHNRLRSWVQPPAADMRRLDWSDSLAQLAQARAALCGTPTPSLASGLWRTLQVGWNMQLLPAGLVSFVEVVSLWFAEGQRYSHAAGECARNATCTHYTQLVWATSSQLGCGRHLCSAGQAAIEAFVCAYSPRGNWEVNGKTIVPYKKGAWCSLCTASVSGCFKAWDHAGGLCEVPRNPCRMSCQNHGRLNISTCHCHCPPGYTGRYCQVRCSLQCVHGRLREEECSCVCDIGYGGAQCATKVHFPFHTCDLRIDGDCFMVSSEADTYYRARMKCQRKGGVLAQIKSQKVQDILAFYLGRLETTNEVIDSDFETRNFWIGLTYKTAKDSFRWATGEHQAFTSFAFGQPDNHGFGNCVELQASAAFNWNNQRCKTRNRYICQFAQEHISRWGPGS
# What was measured:
# Experiment in all cases: glycan array binding signal (z-score within array); higher = stronger binding
# Settings in all cases: glycan notation: IUPAC condensed, linker removed
# [1] = biological target: Fuc(a1-2)Gal(b1-3)GlcNAc(b1-2)Man(a1-3)[Fuc(a1-2)Gal(b1-3)GlcNAc(b1-2)Man(a1-6)]Man(b1-4)GlcNAc(b1-4)GlcNAc
# In short: (§1)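 Glycan array data were curated from 3228 arrays in the Consortium for Functional Glycomics database and kept only where the protein sequence was available. Glycan names were converted to IUPAC-condensed notation, and columns mapping to the same glycan were averaged. The binding signal is a within-array Z-score, averaged across arrays of the same protein sequence at different concentrations or buffers and across linkers. Negative Z-scores can be read as non-binding.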
# [2] = biological target: Fuc(a1-2)Gal(b1-3)[Fuc(a1-4)]GlcNAc(b1-2)Man(a1-3)[Fuc(a1-2)Gal(b1-3)[Fuc(a1-4)]GlcNAc(b1-2)Man(a1-3)]Man(b1-4)GlcNAc(b1-4)GlcNAc
# In short: as §1
# [3] = biological target: Fuc(a1-2)Gal(b1-4)GlcNAc(b1-3)Gal(b1-4)GlcNAc(b1-2)Man(a1-3)[Fuc(a1-2)Gal(b1-4)GlcNAc(b1-3)Gal(b1-4)GlcNAc(b1-2)Man(a1-6)]Man(b1-4)GlcNAc(b1-4)GlcNAc
# In short: as §1
# [4] = biological target: Fuc(a1-2)Gal(b1-4)GlcNAc(b1-3)GalNAc
# In short: as §1
# [5] = biological target: Fuc(a1-2)Gal6S(b1-3)GlcNAc6S
# In short: as §1
# [6] = biological target: Fuc(a1-2)[Gal(a1-3)]Gal
# In short: as §1
# [7] = biological target: Fuc(a1-2)[Gal(a1-3)]Gal(b1-3)GlcNAc(b1-2)Man(a1-3)[Fuc(a1-2)[Gal(a1-3)]Gal(b1-3)GlcNAc(b1-2)Man(a1-6)]Man(b1-4)GlcNAc(b1-4)GlcNAc
# In short: as §1
# [8] = biological target: Fuc(a1-3)[Gal(b1-4)]GlcNAc(b1-3)Gal(b1-4)[Fuc(a1-3)]GlcNAc
# In short: as §1
# [9] = biological target: Fuc(a1-3)[GalNAc(b1-4)]GlcNAc6S
# In short: as §1
# [10] = biological target: Gal(a1-4)Gal(b1-4)GlcNAc
# In short: as §1
# [11] = biological target: Gal(b1-3)GlcNAc(b1-2)[Gal(b1-3)GlcNAc(b1-6)]Man(a1-6)[Gal(b1-3)GlcNAc(b1-2)Man(a1-3)]Man(b1-4)GlcNAc(b1-4)GlcNAc
# In short: as §1
# [12] = biological target: Gal(b1-3)GlcNAc(b1-3)Gal(b1-3)GlcNAc
# In short: as §1
# [13] = biological target: Gal(b1-3)GlcNAc(b1-3)Gal(b1-4)Glc
# In short: as §1
# [14] = biological target: Gal(b1-3)[GlcNAc(b1-6)]GalNAc
# In short: as §1
# [15] = biological target: Gal(b1-4)GlcNAc(b1-2)Man(a1-3)[Gal(b1-4)GlcNAc(b1-2)Man(a1-6)]Man(b1-4)GlcNAc(b1-4)GlcNAc
# In short: as §1
# [16] = biological target: Gal(b1-4)GlcNAc(b1-2)Man(a1-3)[Gal(b1-4)GlcNAc(b1-2)Man(a1-6)][GlcNAc(b1-4)]Man(b1-4)GlcNAc(b1-4)[Fuc(a1-6)]GlcNAc
# In short: as §1
# [17] = biological target: Gal(b1-4)GlcNAc(b1-3)Gal(b1-3)GalNAc
# In short: as §1
# [18] = biological target: Gal(b1-4)GlcNAc(b1-3)Gal(b1-4)GlcNAc(b1-3)Gal(b1-4)GlcNAc(b1-3)Gal(b1-4)GlcNAc(b1-2)Man(a1-3)[Gal(b1-4)GlcNAc(b1-3)Gal(b1-4)GlcNAc(b1-3)Gal(b1-4)GlcNAc(b1-3)Gal(b1-4)GlcNAc(b1-2)Man(a1-6)]Man(b1-4)GlcNAc(b1-4)GlcNAc
# In short: as §1
# [19] = biological target: Gal(b1-4)GlcNAc(b1-3)Gal(b1-4)GlcNAc(b1-3)Gal(b1-4)GlcNAc(b1-3)Gal(b1-4)GlcNAc(b1-2)Man(a1-3)[Gal(b1-4)GlcNAc(b1-3)Gal(b1-4)GlcNAc(b1-3)Gal(b1-4)GlcNAc(b1-3)Gal(b1-4)GlcNAc(b1-2)Man(a1-6)]Man(b1-4)GlcNAc(b1-4)[Fuc(a1-6)]GlcNAc
# In short: as §1
# [20] = biological target: Gal(b1-4)GlcNAc(b1-3)Gal(b1-4)GlcNAc(b1-3)Gal(b1-4)GlcNAc(b1-3)Gal(b1-4)GlcNAc(b1-3)Gal(b1-4)GlcNAc(b1-2)Man(a1-3)[Gal(b1-4)GlcNAc(b1-3)Gal(b1-4)GlcNAc(b1-3)Gal(b1-4)GlcNAc(b1-3)Gal(b1-4)GlcNAc(b1-3)Gal(b1-4)GlcNAc(b1-2)Man(a1-6)]Man(b1-4)GlcNAc(b1-4)[Fuc(a1-6)]GlcNAc
# In short: as §1
# [21] = biological target: Gal(b1-4)GlcNAc(b1-3)[Fuc(a1-3)GlcNAc(b1-6)]Gal(b1-4)Glc
# In short: as §1
# [22] = biological target: Gal(b1-4)GlcNAc(b1-3)[Gal(b1-4)GlcNAc(b1-6)]Gal(b1-4)GlcNAc
# In short: as §1
# [23] = biological target: Gal(b1-4)GlcNAc6P
# In short: as §1
# [24] = biological target: Gal3S(b1-4)Glc6S
# In short: as §1
# [25] = biological target: Gal3S(b1-4)[Fuc(a1-3)]GlcNAc6S
# In short: as §1
# [26] = biological target: GalNAc(b1-3)GlcNAc
# In short: as §1
# [27] = biological target: GalNAc3S(b1-4)[Fuc(a1-3)]GlcNAc
# In short: as §1
# [28] = biological target: GlcA3S(b1-3)Gal(b1-4)GlcNAc(b1-3)Gal(b1-4)Glc
# In short: as §1
# [29] = biological target: GlcNAc(b1-3)Gal(b1-4)GlcNAc(b1-2)[GlcNAc(b1-3)Gal(b1-4)GlcNAc(b1-6)]Man(a1-6)[GlcNAc(b1-3)Gal(b1-4)GlcNAc(b1-2)Man(a1-3)]Man(b1-4)GlcNAc(b1-4)GlcNAc
# In short: as §1
# [30] = biological target: GlcNAc(b1-3)Gal(b1-4)GlcNAc(b1-6)[Gal(b1-3)]GalNAc
# In short: as §1
# [31] = biological target: Man(a1-3)[Man(a1-6)]Man
# In short: as §1
# [32] = biological target: Neu5Ac(a2-3)Gal(b1-3)GlcNAc(b1-6)GalNAc
# In short: as §1
# [33] = biological target: Neu5Ac(a2-3)Gal(b1-4)GlcNAc(b1-6)GalNAc
# In short: as §1
# [34] = biological target: Neu5Ac(a2-6)Gal(b1-4)GlcNAc(b1-2)Man(a1-3)[Man(a1-6)]Man(b1-4)GlcNAc(b1-4)GlcNAc
# In short: as §1
# [35] = biological target: Neu5Ac(a2-6)Gal(b1-4)GlcNAc(b1-2)Man(a1-3)[Neu5Ac(a2-6)Gal(b1-4)GlcNAc(b1-2)Man(a1-6)]Man(b1-4)GlcNAc(b1-4)GlcNAc
# In short: as §1
# [36] = biological target: Neu5Ac(a2-6)Gal(b1-4)GlcNAc(b1-3)Gal(b1-3)GlcNAc
# In short: as §1
# [37] = biological target: Neu5Ac(a2-6)Gal(b1-4)GlcNAc(b1-3)Gal(b1-4)GlcNAc
# In short: as §1
# [38] = biological target: Neu5Ac(a2-6)GalNAc
# In short: as §1
# [39] = biological target: Neu5Gc(a2-6)GalNAc
# In short: as §1
binder,measurement,setting,value
B1,glycan array binding signal (z-score),[1],3.46
same,glycan array binding signal (z-score),[2],0.055
same,glycan array binding signal (z-score),[3],0.124
same,glycan array binding signal (z-score),[4],3.79
same,glycan array binding signal (z-score),[5],-0.032
same,glycan array binding signal (z-score),[6],-0.382
same,glycan array binding signal (z-score),[7],-0.479
same,glycan array binding signal (z-score),[8],-0.261
same,glycan array binding signal (z-score),[9],0.313
same,glycan array binding signal (z-score),[10],1.24
same,glycan array binding signal (z-score),[11],-0.547
same,glycan array binding signal (z-score),[12],-0.443
same,glycan array binding signal (z-score),[13],-0.457
same,glycan array binding signal (z-score),[14],4.42
same,glycan array binding signal (z-score),[15],5.03
same,glycan array binding signal (z-score),[16],1.07
same,glycan array binding signal (z-score),[17],5.75
same,glycan array binding signal (z-score),[18],1.91
same,glycan array binding signal (z-score),[19],-0.276
same,glycan array binding signal (z-score),[20],3.34
same,glycan array binding signal (z-score),[21],-0.356
same,glycan array binding signal (z-score),[22],7.63
same,glycan array binding signal (z-score),[23],5.02
same,glycan array binding signal (z-score),[24],-0.387
same,glycan array binding signal (z-score),[25],-0.116
same,glycan array binding signal (z-score),[26],3.98
same,glycan array binding signal (z-score),[27],-0.342
same,glycan array binding signal (z-score),[28],-0.395
same,glycan array binding signal (z-score),[29],-0.368
same,glycan array binding signal (z-score),[30],-0.398
same,glycan array binding signal (z-score),[31],-0.507
same,glycan array binding signal (z-score),[32],-0.247
same,glycan array binding signal (z-score),[33],3.92
same,glycan array binding signal (z-score),[34],-0.24
same,glycan array binding signal (z-score),[35],0.183
same,glycan array binding signal (z-score),[36],0.131
same,glycan array binding signal (z-score),[37],3.16
same,glycan array binding signal (z-score),[38],5.42
same,glycan array binding signal (z-score),[39],-0.265
